Bioassay records as filed in PubChem.
Shiga toxin inh: A qHTS for Small Molecule Inhibitors of Shiga Toxin. Vero cells, Shiga toxin protein synthesis inhibition reporter. inhibition, % at 38.7 µM. hit rate 9.2% among 290,000. AID 2315, 2010; in the data active = inhibition mostly above about 28%, no sharp cut-off; inactive = mostly below about 43%; note: 0% is about no effect
LmPK inhibitor: qHTS Assay for Inhibitors of Leishmania Mexicana Pyruvate Kinase (LmPK). Q27686. purified LmPK, Kinase-Glo ATP luminescence, 1 h. Potency, µM (doses to about 57.5 µM), inactives show at the highest dose activity change, negative = inhibition, usual class: inhibitors. hit rate 0.37% among 290,000. AID 1721, 2009; note: potency is the fitted concentration of half-maximal effect; % is set by controls: 0 for no effect and ±100 for the full control effect
Target sequence (Q27686 whole entry, looked up): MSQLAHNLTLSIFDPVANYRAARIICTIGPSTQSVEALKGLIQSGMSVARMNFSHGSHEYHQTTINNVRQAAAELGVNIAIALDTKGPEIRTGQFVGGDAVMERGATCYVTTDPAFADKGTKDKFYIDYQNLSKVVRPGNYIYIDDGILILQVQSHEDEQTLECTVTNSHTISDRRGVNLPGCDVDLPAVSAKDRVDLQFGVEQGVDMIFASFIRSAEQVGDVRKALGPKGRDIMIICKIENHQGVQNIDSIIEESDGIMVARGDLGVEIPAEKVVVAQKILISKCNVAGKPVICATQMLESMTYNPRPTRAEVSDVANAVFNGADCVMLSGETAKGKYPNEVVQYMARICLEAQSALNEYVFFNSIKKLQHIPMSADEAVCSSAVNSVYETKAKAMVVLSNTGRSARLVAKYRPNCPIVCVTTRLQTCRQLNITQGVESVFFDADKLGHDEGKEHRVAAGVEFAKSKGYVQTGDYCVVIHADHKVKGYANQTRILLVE
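0.1 nM LmPK, 0.5 mM PEP, 0.1 mM ADP; 50 mM imidazole pH 7.2, 7 mM MgCl2, 50 mM KCl; 1 h RT. Kinase-Glo luminescence readout, normalized to no-enzyme (full inhibition) and uninhibited wells.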
Tb PYK inh: qHTS of Trypanosoma Brucei Inhibitors; Potency, µM (series often up to 76.8 µM), for inactives: at the top dose activity, negative = inhibition, hits mostly inhibitors; TbPYK enzyme, Kinase-Glo Plus ATP luminescence, 45 min; hit rate 0.12% among 410,000; note: potency is the fitted concentration of half-maximal effect; % is set by controls: 0 for no effect and ±100 for the full control effect; nearly all actives have a fitted effect of over 50% in size
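Screened from lowest to highest concentration, compounds were pinned into TbPYK/substrate mixtures, and ADP (130 uM final) was added. Plates sat at room temperature for 45 min prior to Kinase-Glo Plus detection by luminescence.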
NS1 inh: qHTS Assay for Inhibitors of Influenza NS1 Protein Function; Potency, µM (titrated, usually from 46.1 µM), for inactives: at the highest dose activity, positive = more growth; hit rate 0.4% among 270,000; calls by dose curve; note: potency is the fitted concentration of half-maximal effect; actives are rising curves; nearly all actives have a fitted effect of over 50% in size
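In this qHTS, NS1 from influenza A is expressed in budding yeast, where it slows growth. Cells are switched from glucose to 2% galactose medium (pH 6.0, -URA), treated with compound, and growth recovery is read at OD600.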
CHX counter: Cycloheximide Counterscreen for Small Molecule Inhibitors of Shiga Toxin | cell reporter, cycloheximide protein synthesis inhibition counterscreen | max response, % | hit rate 12% among 300,000; in the data active = max response mostly above about 13%, no sharp cut-off; inactive = mostly below about 14%; note: read at 38.3 µM for the half of the compounds with a filed dose; 0% is about no effect
SARS PLP yeast: qHTS of Yeast-based Assay for SARS-CoV PLP; S. cerevisiae expressing SARS-CoV PLpro, growth rescue; Potency, µM (doses to about 32.9 µM), without a hit: top-dose activity, positive = growth rescue, usual class: activators; hit rate 0.19% among 330,000; calls by dose curve; note: potency is the fitted concentration of half-maximal effect; 0% is about no effect; nearly all actives have a fitted effect of over 55% in size
The depositor's hits bear a star; ? = inconclusive; · = no result shown; ! = not confirmed by another sample; [ ] = dose if it differs, or a comment. The full list was thinned out, with hits kept by preference. Unless noted, calls come from the whole dose curve; as a rule, active = well fitted curve in the direction sought with a large enough effect; inconclusive = small, poorly fitted or top-dose-only effect, or another doubt; inactive = no such curve, though single readings can be large; an effect the other way counts as inactive or inconclusive.

SMILES | Shiga toxin inh | LmPK inhibitor | Tb PYK inh | NS1 inh | CHX counter | SARS PLP yeast
O=C(Nc1nc2cc3c(cc2s1)OCO3)C1CC1 | 81.3* | -1.2% | 4.9% | -6.9% | 24.3* | -4.8%
CC(=O)Nc1nc2cc(N)ccc2s1 | · | · | -6.9% | · | · | 9.0%
CC(=O)[C@H]1[C@@H]2C(=O)N(c3cccc(Cl)c3)C(=O)[C@@H]2[C@H]2c3ccccc3C=CN21 | 13.0 | 7.5% | -3.0% | 10.6% | 11.1 | -8.8%
COc1cccc(/C=C/C(=O)Nc2cccc(C(C)=O)c2)c1OC | 74.6* | 6.8% | -0.3% | · | 48.5* | -6.6%
CCOC(=O)c1cn[nH]c1NC(=S)Nc1ccc(OC)cc1 | 1.4 | -4.4% | -14.2% | 1.4% | 17.2 | -1.8%
COc1ccc(/C=C/C(=O)NCCOc2ccc(C)cc2)cc1 | 7.5 | 0.1% | -9.4% | -13.1% | 1.5 | -11.9%
O=C(Nc1cccnc1)Nc1ccc2c(c1)OCO2 | 88.0* | ? | · | -5.5% | 43.3* | -12.1%
O=c1oc(Nc2cccc(Cl)c2)nc2ccccc12 | 47.5* | 2.7% | -0.7% | 1.9% | 36.1* | 2.1%
Cc1cccc(NC2=C(NC(=O)c3ccccc3)C(=O)c3ccccc3C2=O)c1 | 29.6 | 3.55µM* | 15.8µM* | -35.2% | 13.9* | -40.5%
Cc1ccc2c(CC(=O)Nc3sccc3C(N)=O)coc2c1 | 81.5* | 1.7% | -8.3% | -50.1% | 40.8* | -16.6%
CCc1cc(C(=O)O)c(NC(=O)/C=C/c2ccc(OC)c(OC)c2)s1 | -8.5 | 0.5% | -0.2% | -4.3% | -2.6 | 0.6%
CSc1ccccc1NC(=O)Nc1cccc(Cl)c1Cl | -6.1 | 6.1% | 5.2% | -3.9% | 10.1* | 0.5%
Cc1ccc(CCNC(=O)CCCn2c(=O)c3cccn3c3ccc(F)cc32)cc1 | · | · | -4.5% | · | · | ·
Cc1nc(SCC(=O)O)c2oc3ccccc3c2n1 | -13.2 | 0.2% | 9.3% | -8.6% | -1.2 | -0.9%
C(=N\N1CCN(Cc2ccccc2)CC1)/c1ccccc1 | 68.6* | -2.0% | 4.1% | 3.6% | 38.6* | -0.4%
COc1ccc(CNC(=O)COC(=O)CCN2C(=O)C3CC=CCC3C2=O)cc1OC (stereo not drawn) | · | · | -1.1% | · | · | 1.6%
S=c1[nH]nc(-c2n[nH]c3c2CCC3)n1/N=C/C=C/c1ccco1 | -6.5 | 5.6% | -31.2% | 10.5% | -0.9 | 1.1%
Cc1ccc(C(C)C)c(OCc2ccc(C(=O)N/N=C/c3ccc(O)cc3O)cc2)c1 | 15.4 | 0.4% | -4.7% | -12.3% | 9.7 | 3.16µM*
O=C(c1ccccc1Cl)N1CCN(C(=O)C2CCCO2)CC1 (stereo not drawn) | · | · | 4.0% | · | · | 1.0%
NC(=O)CSc1ncnc2c1oc1ccccc12 | -2.1 | -5.8% | 1.0% | -8.1% | 3.8 | 4.9%
C=CCc1c(C)nc2c(OC)cccc2c1Cl | 34.1 | 0.0% | -6.3% | -7.7% | 13.6* | -0.7%
COc1ccc(/C=N/NC(=S)Nc2cccc(C(=O)O)c2)cc1OC | 26.1 | -5.5% | -3.5% | 12.7% | 16.2* | 0.7%
CCOC(=O)Cc1csc(N/N=C\c2cccc(Br)c2)n1 | 51.9* | 7.5% | -26.8% | 4.7% | 11.2* | 8.3%
Cc1ccc(NC(=O)Cn2cc(S(=O)(=O)c3ccc(C)cc3)c(=O)c3cc4c(cc32)OCO4)cc1 | · | · | 0.0% | · | · | ·
Cc1ccc(-n2c3c(cc(C(=O)Nc4cccc(Cl)c4)c2=O)C(=O)CC(C)(C)C3)cc1 | · | · | 3.3% | · | · | ·
SMILES | Shiga toxin inh | LmPK inhibitor | Tb PYK inh | NS1 inh | CHX counter | SARS PLP yeast
Cc1cccc(C(=O)N2CCCC(N3CCN(Cc4ccc5c(c4)OCO5)CC3)C2)n1 (stereo not drawn) | 35.2 | -5.5% | 3.0% | 0.3% | 24.7* | 3.3%
C#CCOc1ccc(CNC[C@H]2O[C@@H](n3ccc(=O)[nH]c3=O)[C@H](O)[C@@H]2O)cc1 | · | · | 0.6% | · | · | ·
COc1ccc(C(CC(=O)Nc2nccs2)n2cccc2)cc1 (stereo not drawn) | 150.2* | -16.0% | -0.6% | -7.8% | 30.8* | -0.2%
CC(=O)Nc1ccc(N/C=C/C(=O)c2ccc(C)o2)cc1 | 70.6* | -15.2% | 3.7% | -65.0% | 22.2* | -5.4%
COc1ccc(CCNC(=O)CCCn2c(=O)c3cccn3c3ccc(F)cc32)cc1OC | · | · | 4.2% | · | · | ·
Cc1cccc(OCC(=O)O/N=C(\N)c2ccncc2)c1 | 59.3* | 0.8% | -0.6% | -6.1% | 19.7* | -4.0%
O=C(NCCCn1ccnc1)c1cc(-c2cccc(O)c2)on1 | 73.8* | 2.5% | -3.0% | -2.8% | 31.0* | 0.1%
NCC(=O)N[C@@H](CCCN=C(N)N)C(=O)NCC(=O)N[C@@H](CC(=O)O)C(=O)N[C@@H](CO)C(=O)N1CCC[C@H]1C(=O)O | -6.6 | · | · | · | -7.1 | ·
Fc1ccc(COc2ccc(-c3nnco3)cc2)c(Cl)c1 | 83.7* | -5.3% | 2.3% | -35.0% | 29.6* | -28.1%
N#Cc1ccc(NC(=O)CCc2nc3ccccc3s2)cc1 | 10.1 | -0.2% | 2.6% | -1.5% | 8.5 | -4.5%
Cc1ccc(SCC(Cc2ccccc2)N2CCN(CC(C)C)CCC2=O)cc1 (stereo not drawn) | 50.1* | · | · | · | 27.8 | ·
COc1ccc(NC(=O)C2(C)CCCN(C(C)C)C2)cc1OC (stereo not drawn) | · | · | 0.9% | · | · | ·
O=c1c2ccccc2ncn1-c1ccc2c(c1)OCCO2 | 64.7* | -4.8% | -9.7% | -0.7% | 31.6* | 3.0%
CC1CCCC/C1=N\NC(=S)Nc1cccnc1 (stereo not drawn) | 17.7 | 11.3% | -13.9% | 5.3% | 4.2 | 1.3%
CCOc1ccc(C2=NNC(c3cccs3)=Nc3ccc(OC)cc32)cc1OCC | 52.2* | 1.5% | -7.8% | 22.7% | 26.6* | 4.8%
Cc1cc(Cl)c(C)c(S(=O)(=O)Oc2ccccc2NC(=O)CCC(=O)O)c1Cl | · | · | -1.5% | · | · | 4.7%[6.58 µM]
CCOc1ccc(OCCOCCn2c(-c3ccc(Cl)cc3)nc3ccccc3c2=O)cc1 | · | · | 0.3% | · | · | ·
Cc1ccc(S(=O)(=O)CCC(=O)Nc2ccc(Br)cc2C)cc1 | · | · | -9.0%[15.4 µM] | · | · | ·
O=C(Nc1ccc2c(c1)OCCO2)c1cc2sccc2n1Cc1ccc(F)cc1 | 65.4* | -0.4% | -8.7% | -0.6% | 31.2* | -8.4%
CCC(C)(C)C1CCc2[nH]nc(C(=O)NN)c2C1 (stereo not drawn) | 52.6* | 0.1% | -20.1% | -1.8% | 38.0* | -4.9%
COc1cc(C(=O)Nc2ccc(S(=O)(=O)N(C)c3ccccc3)cc2)cc(OC)c1OC | 13.7 | 0.5% | -4.9% | ? | -3.1 | 13.0%
COc1ccc(-c2noc(CC(=O)Nc3cc(OC)ccc3OC)n2)cc1 | · | · | 0.2% | · | · | ·
CC(C)=CC(=O)OCC(=O)Nc1cccc([N+](=O)[O-])c1 | -11.0 | -1.8% | -8.7% | -4.5% | 1.0 | 17.5%
